# Assay outcomes as filed in PubChem BioAssay.
# An excerpt weighted towards active compounds, which were near 14% of everything screened.
# Pf growth 96h = P. falciparum growth inhibition at 96 hour, primary screen for plastid delayed-death inhibitors; Potency, µM (highest dose often 28.7 µM), without a hit: at the top dose activity change, negative = inhibition, most hits filed as inhibitors; AID 504834; actives 6.9% (n = 320,000); P. falciparum luciferase reporter growth, 96 h; further: potency means the concentration at half of the fitted maximal effect
#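 Erythrocytes infected with luciferase-expressing P. falciparum were dispensed at 2% hematocrit and 0.05% parasitemia (final), then incubated with compounds 96 hours at 37 C in 5% CO2. Luminescence after detection reagent addition reported growth.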
# FBPA Giardia inh = inhibitors of Giardia lamblia fructose-1,6-bisphosphate aldolase; AID 2451; Potency, µM (series often up to 59.6 µM), for the others: at the top dose activity, negative = inhibition, usual class: inhibitors; actives 0.71% (n = 290,000); purified Giardia FBPA; further: potency means the concentration at half of the fitted maximal effect; nearly all actives have a fitted effect of over 55% in size
# Target sequence (A8B2U2 whole entry, looked up): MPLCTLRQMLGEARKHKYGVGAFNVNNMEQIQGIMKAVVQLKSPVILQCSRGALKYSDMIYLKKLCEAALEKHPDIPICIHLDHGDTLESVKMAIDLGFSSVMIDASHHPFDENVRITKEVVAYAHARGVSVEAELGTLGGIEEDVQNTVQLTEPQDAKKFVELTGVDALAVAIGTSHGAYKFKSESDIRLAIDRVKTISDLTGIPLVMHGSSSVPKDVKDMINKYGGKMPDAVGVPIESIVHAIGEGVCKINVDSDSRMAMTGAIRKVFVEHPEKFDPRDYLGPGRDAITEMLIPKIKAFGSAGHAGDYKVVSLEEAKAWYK
#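 40 nM FBPA preincubated 10 min at RT with compound (up to 57.5 uM final), then substrate plus GAPDH/TPI/NAD/arsenate coupling and diaphorase/resazurin added. Fluorescence read after 20 min at RT, 525/598 nm.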
# Sm TGR inh = blocks Schistosoma mansoni thioredoxin glutathione reductase. Q962Y6. actives 3% (n = 360,000). Potency, µM (titrated, usually from 114 µM), without a hit: at the highest dose activity change, negative = inhibition, most hits filed as inhibitors. purified TGR, DTNB reduction, TNB absorbance 405 nm; further: potency means the concentration at half of the fitted maximal effect; nearly all actives have a fitted effect of over 60% in size
#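 First, TGR (20 nM dispensed) and NADPH were mixed with compound. Second, a 15 min room-temperature incubation followed. Third, further NADPH and then DTNB were added to start the reaction. Finally, TNB absorbance was monitored kinetically.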
# HCMV inh = inhibitors of human cytomegalovirus; HFF cells, HCMV-luciferase reporter, 72 h; stronger effect = lower value; activity change, negative = inhibition, % at 57.5 µM; AID 1259415; actives 4.5% (n = 410,000); in the data active means activity change below about -60%; inconclusive means no clear call, values can overlap the other calls; inactive means above about -39%
#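 Inhibition of viral replication was scored as loss of reporter luminescence in HFFs infected with HCMV-luciferase (MOI 1 PFU/cell) for 72 h; compounds tested at 2 doses, normalized to buffer and Salinomycin controls.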
# Pf growth 48h = inhibits P. falciparum growth in the first generation, 48 h. P. falciparum luciferase growth in erythrocytes, 48 h. actives 5.9% (n = 310,000). Potency, µM (highest dose often 28.7 µM), without a hit: at the top dose activity change, negative = inhibition, most hits filed as inhibitors; further: potency means the concentration at half of the fitted maximal effect
#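 Luciferase-expressing parasites in RBCs, 2% Hct / 0.1% parasitemia final; RPMI 1640 + 0.5% Albumax; 37 C, 5% CO2, one generation; luminescence read-out, lower signal = inhibition.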
# Numbers without * were called inactive; ? = inconclusive; · = no result shown; ! = a repeat was not active. Unless noted, the call rests on the fitted dose curve; in most records, active means well fitted curve in the direction sought with a large enough effect; inconclusive means small, poorly fitted or top-dose-only effect, or another doubt; inactive means no such curve, though single readings can be large; an effect the other way counts as inactive or inconclusive. On the % scale 0 is the no-effect control and ±100 the full control effect.
SMILES,Pf growth 96h,FBPA Giardia inh,Sm TGR inh,HCMV inh,Pf growth 48h
COc1cccc(-n2c(=O)c3sccc3n(Cc3cc(=O)n4cc(Cl)ccc4n3)c2=O)c1,·,·,-1%,-12,·
CCCCCn1c(=O)[nH]c2cc(C(=O)NCCCN3CCCCC3CC)ccc2c1=O (stereo not drawn),?,8%,0%,-10,?
O=C(CN1CCOc2ccccc21)NCc1ccco1,?,-18%,50µM*,15,·
CN(c1nccc(=O)[nH]1)C1CCN(c2nc3ccccc3n2Cc2ccc(F)cc2)CC1,-10%,·,·,·,?
Cc1ccn2c(CNCC3OCCc4ccccc43)c(C(=O)N3CCCCCC3)nc2c1 (stereo not drawn),25%,1%,-9%,8,?
COc1cccc(NC(=O)NCc2ccccc2F)c1,-22%,-8%,·,-9,147%
Cc1cc(NC(=O)COc2cccc([N+](=O)[O-])c2)no1,-29%,·,45µM*,-26,1.7µM*
CCOc1ccc(-c2nc(C#N)c(N3CCN(CC)CC3)o2)cc1,224%,-1%,0%,-17,-9%
Cc1c(F)c(N2CCNC(C)C2)cc2c1c(=O)c(C(=O)O)cn2C1CC1 (stereo not drawn),6.7µM*,·,·,·,-19%
COc1ccc(C(=O)/C=C/c2cn(CC(O)CN3CCN(C)CC3)c3ccccc23)cc1OC (stereo not drawn),12µM*,-1%,9%,-78*,4.7µM*
COc1ccc(O)c(CN2CCCC(N3CCN(c4ccc(F)cc4)CC3)C2)c1 (stereo not drawn),?,-6%,-1%,5,4.1µM*
CCN(Cc1ccccc1)S(=O)(=O)c1ccc(S(=O)(=O)N(Cc2cccc(OC)c2)CC2CCCO2)cc1 (stereo not drawn),5.2µM*,2%,-8%,-13,·
CCOC(=O)C1=C(N)Oc2ccc3ccccc3c2C1c1cccc(O)c1 (stereo not drawn),-15%,1%,6%,6,?
O=C(Nc1ccc(Cl)cc1)NC1CCCCC1Cc1ccco1 (stereo not drawn),?,0%,-13%,-38,?
Cc1ccc(S(=O)(=O)CCC(=O)OC(C)C(=O)N2CCc3ccccc32)cc1 (stereo not drawn),4%,·,-15%,-4,?
OCc1ccc(-c2cccc3nccn23)cc1,·,·,·,13,·
Cc1[nH]nc2ncc(C(=O)c3ccccc3O)cc12,?,4%,-2%,-82*,?
Cc1cc(C(=O)CSc2nnc(-c3cccnc3)n2-c2ccccc2F)c(C)n1CC1CCCO1 (stereo not drawn),15µM*,-6%,-7%,2,·
Oc1ccc(N=Nc2ccccc2C(F)(F)F)c2cccnc12,0.93µM*,-29%,-22%,-97*,1.5µM*
COc1cc(-c2noc(C)c2C(=O)NCCO)cc(OC)c1OC,42%,6%,-11%,-4,-4%
COCCN(C(=O)COC(=O)c1cc2ccccc2cc1OC)c1c(N)n(Cc2ccccc2)c(=O)[nH]c1=O,?,·,-1%,-31,?
CC(C)[C@H](NC(=O)c1ccccc1F)C(=O)NCc1ccc(S(N)(=O)=O)cc1,-2%,2%,-13%,4,5%
NC(=S)N/N=C/c1ccccc1OCc1cccc(Cl)c1,9.3µM*,-17%,4%,·,13µM*
CC(C)C[C@H](NC(=O)c1nc[nH]c1C(=O)NC(c1ccccc1)c1ccccc1)C(=O)OCc1ccccc1,2.9µM*,-11%,14%,18,3.7µM*
CNS(=O)(=O)c1ccc(NCC2COc3ccccc3O2)c([N+](=O)[O-])c1 (stereo not drawn),-12%,1%,-20%,-14,13%
SMILES,Pf growth 96h,FBPA Giardia inh,Sm TGR inh,HCMV inh,Pf growth 48h
CN(C)c1cc[n+](CC(=O)Nc2ccc(Oc3ccccc3)cc2)cc1,?,-4%,7%,-98*,?
Fc1ccc(Nc2c3c(nc4ccccc24)CCC3)cc1,-3%,3%,17%,-64*,?
CCOC(=O)c1sc(NC(=O)c2c(C)nn(Cc3ccccc3)c2C)cc1C,1%,-14%,-9%,-36,9.3µM*
COc1ccc2sc(N(CCN(C)C)C(=O)c3ccc4ccccc4c3)nc2c1,97%,-27%,7%,10,8%
O=P(O)(COc1ccccc1)COc1ccccc1,13µM*,12%,10%,26,7%
O=C1CNC(=S)N1C(CO)c1ccccc1 (stereo not drawn),11%,-23%,5%,?,-1%
O=C(O)Cc1ccc(C(=O)c2cccs2)s1,10µM*,3%,-23%,-34,18%
O=C(COc1ccc(S(=O)(=O)N2CCOCC2)cc1Cl)NCc1ccco1,17%,8%,-31%,-13,-12%
O=C(c1ccc(S(=O)(=O)N2CCCCC2)cc1)N1CCCC(C(F)(F)F)C1 (stereo not drawn),2%,·,-3%,-26,-18%
COc1ccc(/C(C)=N/NC(=O)c2ccc(N(C)C)cc2)cc1,0.59µM*,-3%,-2%,16,?
CCOc1ccccc1NC(=O)c1cc(-c2ccccn2)nc2ccccc12,?,·,-12%,0,15µM*
C=CCOc1ccc(CC(=O)O)cc1Cl,13%,13%,·,·,0%
Cc1cccc(NC(=O)CSCC(=O)Nc2ccc(N3CCOCC3)cc2N2CCOCC2)c1,·,·,·,-13,·
O=C(/C=C/c1ccco1)c1ccc(NC(=O)C23CC4CC(CC(C4)C2)C3)cc1,?,-7%,10µM*,-37,?
FC(F)(F)c1ccccc1-c1ccc2ncnc(NCCN3CCOCC3)c2c1,·,12%,·,·,·
O=C(O)/C=C/C(=O)Nc1ccc(OC(F)F)cc1,9%,-2%,3%,7,0%
O=C(Nc1ccc(Oc2cccnc2)cc1)C1CCN(Cc2ccccc2)CC1,?,·,-17%,-5,?
CCOc1cc(NC(=O)c2ccccn2)c(OCC)cc1NC(=O)CC(C)C,3.7µM*,-12%,1%,?,13µM*
CSc1nnc2n(C3CCCCC3)c(=O)c3c4c(sc3n12)CCCC4,-7%,3%,-1%,·,3%
CCOC(=O)CN(C(=O)Cn1nnc(-c2ccc(OC)cc2)n1)C(C(=O)NC1CCCC1)c1ccc(F)cc1 (stereo not drawn),15µM*,-7%,-5%,7,13µM*
COC(=O)c1ccc(COC(=O)CNC(=O)CNC(=O)c2ccc(OC)cc2)cc1,·,·,·,3,·
Cn1c(-c2ccsc2)c(-c2cccs2)c2cc(-c3ccc4[nH]ccc4c3)ccc21,5.9µM*,·,-15%,-9,5.2µM*
CN(C)CCN(C(=O)c1ccc(N2C(=O)CCC2=O)cc1)c1nc2cc3c(cc2s1)OCCO3,0%,-11%,35µM*,74,100%
Cc1c(Cl)cccc1NS(=O)(=O)c1ccc(NS(=O)(=O)c2ccc3c(c2)OCCO3)cc1,·,·,10%,-106*,·
COc1cc(C)ccc1OCCCOc1c(Cl)cccc1Cl,0.13µM*,0%,5%,-40,45%
O=C(CN1CCCCCC1)Nc1cc(C(F)(F)F)ccc1Cl,0%,1%,-16%,?,6%
CCOC(=O)c1sc(NC(=O)c2cccc(S(=O)(=O)N3CCN(C)CC3)c2)cc1C,-9%,-8%,23%,15,2.3µM*
CC12CCC(C(=O)Nc3ccc(Cl)cc3)([C@H](Br)C1=O)C2(C)C (stereo partly drawn),-13%,-9%,7%,-61*,?
